Rows were chosen to be rich in hits. Some 11% of all compounds tested hit in one or more screens of this group.
HEK293 tox = HEK 293 cell cytotoxicity; actives 6.6% (n = 94,000); Potency, µM (doses to about 115 µM), usual class: inhibitors; HEK 293 viability, ATP luminescence (CellTiter-Glo), 48-72 h; AID 1345083; also: nearly all actives have a fitted effect of over 60% in size
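HEK 293 cells seeded at 250 cells/well were exposed to compound for 48 or 72 hr at 37 degree Celsius. Viability taken as ATP content by CellTiter-Glo luminescence.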
FLuc inh-1 = inhibitors of firefly (Photinus pyralis) luciferase. P08659. purified P. pyralis luciferase, luminescence, biochemical. Potency, µM (series often up to 115 µM), most hits filed as inhibitors. actives 2.5% (n = 76,000). AID 1347043; also: nearly all actives have a fitted effect of over 65% in size
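Inhibitors were tested against purified firefly luciferase in a biochemical, low-substrate format (both substrates at 10uM) and luminescence measured with a CCD imager.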
hNpr1 antagonist = antagonists of human natriuretic peptide receptor Npr1. P16066. HEK293 hNpr1 GloSensor cGMP, ANP-stimulated luminescence. Potency, µM (highest dose often 46.3 µM), usual class: inhibitors. actives 1.6% (n = 76,000); calls by dose curve; also: nearly all actives have a fitted effect of over 60% in size
Target sequence (P16066 whole entry, looked up): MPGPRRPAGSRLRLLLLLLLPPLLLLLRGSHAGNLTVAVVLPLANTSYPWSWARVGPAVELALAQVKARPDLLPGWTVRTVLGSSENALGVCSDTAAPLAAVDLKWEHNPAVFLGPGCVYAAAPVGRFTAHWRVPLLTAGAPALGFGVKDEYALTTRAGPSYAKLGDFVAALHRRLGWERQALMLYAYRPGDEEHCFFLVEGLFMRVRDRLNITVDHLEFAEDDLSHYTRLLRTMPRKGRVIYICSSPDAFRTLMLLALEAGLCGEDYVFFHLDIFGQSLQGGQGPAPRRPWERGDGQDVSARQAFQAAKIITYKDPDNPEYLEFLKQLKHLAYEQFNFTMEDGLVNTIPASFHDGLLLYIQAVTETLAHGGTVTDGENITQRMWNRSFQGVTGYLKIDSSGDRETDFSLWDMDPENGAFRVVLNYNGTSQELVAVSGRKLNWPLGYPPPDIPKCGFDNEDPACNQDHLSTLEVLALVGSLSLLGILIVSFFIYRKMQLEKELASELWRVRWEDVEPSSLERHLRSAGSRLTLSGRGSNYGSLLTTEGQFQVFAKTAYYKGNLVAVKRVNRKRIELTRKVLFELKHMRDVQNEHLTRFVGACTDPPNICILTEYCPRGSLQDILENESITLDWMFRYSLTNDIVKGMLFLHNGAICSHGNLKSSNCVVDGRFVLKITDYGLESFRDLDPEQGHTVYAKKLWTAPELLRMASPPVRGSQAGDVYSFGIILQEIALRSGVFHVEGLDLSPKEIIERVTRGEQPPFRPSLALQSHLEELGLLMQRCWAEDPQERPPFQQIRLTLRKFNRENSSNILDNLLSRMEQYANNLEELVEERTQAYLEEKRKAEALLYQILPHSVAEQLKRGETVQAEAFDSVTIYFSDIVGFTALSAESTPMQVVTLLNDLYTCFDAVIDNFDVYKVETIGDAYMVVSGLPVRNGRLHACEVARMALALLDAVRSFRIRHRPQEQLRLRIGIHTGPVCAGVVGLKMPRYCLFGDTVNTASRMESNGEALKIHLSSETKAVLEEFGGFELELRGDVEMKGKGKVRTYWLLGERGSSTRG
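Compound pre-incubated 30 min at room temperature on GloSensor-loaded HEK293 cells stably carrying hNpr1 and the pGS-40F cGMP biosensor. Stimulation uses hNppA at 0.1 nM final; luminescence is taken at baseline and 20 min post-agonist.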
3T3 cytotox = cytotoxic compounds in NIH 3T3 cells | actives 4.3% (n = 94,000) | NIH 3T3 viability, CellTiter-Glo ATP luminescence, 48-72 h | Potency, µM (titrated, usually from 96.7 µM), most hits filed as inhibitors | AID 1345082; also: nearly all actives have a fitted effect of over 55% in size
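Viability of NIH 3T3 cells after 48 or 72 hr compound treatment at 37 °C was assessed by CellTiter-Glo, with luminescence imaged following a 10 min room-temperature step.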
FLuc SDR -ATP = binders stabilizing firefly luciferase, without ATP | shares compounds with FLuc inh-1 | Purified FLuc-C-HiBiT, Nano-Glo HiBiT luminescence, no ATP | Potency, µM (series often up to 32.7 µM), usual class: activators | actives 7.8% (n = 1,300); also: nearly all actives have a fitted effect of over 55% in size
FLuc SDR ATP = stabilizes firefly luciferase with ATP present; shares compounds with FLuc inh-1; purified FLuc-C-HiBiT + ATP, HiBiT complementation luminescence; Potency, µM (top dose mostly 32.7 µM), usual class: activators; actives 8.7% (n = 1,300); AID 1963319;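 also: signal reports ligand binding via conformational change of the enzyme rather than luciferase catalysis; nearly all actives have a fitted effect of over 55% in size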
FLuc inh-2 = inhibitors of firefly luciferase enzymatic activity. purified FLuc-C-HiBiT enzyme, luciferin luminescence. Potency, µM (series often up to 32.7 µM), hits mostly inhibitors. actives 42% (n = 1,300). AID 1963320. shares compounds with FLuc inh-1; also: nearly all actives have a fitted effect of over 70% in size
Large screens that a line does not name were inactive (follow-up assays come after a bar, where shown). Unless noted, calls follow the shape of the dose curve; as a rule, active = well fitted curve in the direction sought with a large enough effect; inconclusive = small, poorly fitted or top-dose-only effect, or another doubt; inactive = no such curve, though single readings can be large; an effect the other way counts as inactive or inconclusive.

O=C(Cc1ccc(Br)cc1)N1CCCN(C(=O)C2CC2)c2ccccc21	HEK293 tox inconclusive, 3T3 cytotox inconclusive
O=C(NCC1CCCN(C(=O)N2CCCC2)C1)c1ccc(-c2ccccc2)cc1 (stereo not given)	HEK293 tox inconclusive, FLuc inh-1 7.9µM, 3T3 cytotox inconclusive | FLuc SDR -ATP inactive | FLuc SDR ATP inactive | FLuc inh-2 inconclusive
COc1ccc(-c2cc(C(=O)Nc3ccc(Cl)cc3)c3cnn(C)c3n2)cc1	none (no result: FLuc inh-1, hNpr1 antagonist)
COCCNC(=O)c1ccc2nnc(-c3ccc([S+](C)(=O)[O-])cc3)n2c1	none (no result: FLuc inh-1, hNpr1 antagonist)
COc1ccc(CN2CC[C@H](c3nc4c(C(N)=O)cccc4[nH]3)C2)cc1	HEK293 tox inconclusive, 3T3 cytotox inconclusive
CN1c2cc(C(=O)N3CCN(c4ccccc4)CC3)ccc2C(=O)N2CCCCCC21 (stereo not given)	HEK293 tox inconclusive, 3T3 cytotox inconclusive
COc1ccc(NC(=O)Nc2cccc(-c3ccc(N4CCCCC4)nn3)c2)c(OC)c1	HEK293 tox inconclusive, FLuc inh-1 0.32µM, hNpr1 antagonist 7.9µM | FLuc SDR -ATP inconclusive | FLuc SDR ATP inconclusive | FLuc inh-2 0.99µM
COc1cc(Cl)ccc1-c1ccc(COc2ccc3c(cnn3CCC(=O)O)c2)cc1	HEK293 tox inconclusive, FLuc inh-1 50µM | FLuc SDR -ATP inactive | FLuc SDR ATP inactive | FLuc inh-2 inconclusive
COc1ccccc1CNC(=O)C1CCN(C(=O)c2ncn3c2COC(c2ccccc2)C3)CC1 (stereo not given)	FLuc inh-1 13µM | FLuc SDR -ATP inactive | FLuc SDR ATP inconclusive | FLuc inh-2 6.2µM
COc1ccc(-c2[nH]nc3ncc(C(=O)N4C[C@@H](C)O[C@@H](C)C4)nc23)c(C)c1	HEK293 tox inconclusive, 3T3 cytotox inconclusive
COc1ccc(C(=O)N2CC(Oc3ccccc3-c3nc(-c4cnccn4)no3)C2)cn1	HEK293 tox inconclusive
Cc1noc(-c2ccc(OC(F)(F)F)cc2)c1C(=O)NCCc1ccc(F)cc1	HEK293 tox inconclusive
COc1ccc(C(=O)NC2CCCN(c3cc(-c4ccc(F)cc4)[nH]n3)C2)cc1OC (stereo not given)	HEK293 tox inconclusive, FLuc inh-1 12.6µM | FLuc SDR -ATP inactive | FLuc SDR ATP inactive | FLuc inh-2 inconclusive
CNC(=O)[C@H]1C[C@]2(CCCCN(CCO)C2=O)N(C(=O)Nc2ccccc2)[C@H]1c1ccco1	3T3 cytotox inconclusive (no result: FLuc inh-1, hNpr1 antagonist)
c1ccc(Nc2ncc(-c3ccccc3)o2)cc1	none (no result: HEK293 tox, FLuc inh-1, hNpr1 antagonist, 3T3 cytotox) | FLuc SDR -ATP inconclusive | FLuc SDR ATP inconclusive | FLuc inh-2 0.79µM
Cc1ccc(Cn2c(C3CCN(C(=O)COc4cccc(C)c4)CC3)n[nH]c2=O)cc1	none
Cc1ncccc1C(=O)N1CC(Oc2ccc(-c3nc(-c4ccccc4)no3)cc2)C1	HEK293 tox 13µM, FLuc inh-1 1µM, hNpr1 antagonist inconclusive, 3T3 cytotox inconclusive | FLuc SDR -ATP inactive | FLuc SDR ATP inconclusive | FLuc inh-2 6.2µM
Fc1ccc(-c2cc3c(cn2)CN(Cc2ccncc2)CCN3)cc1Cl	HEK293 tox 56µM, FLuc inh-1 1.8µM, hNpr1 antagonist inconclusive, 3T3 cytotox inconclusive | FLuc SDR -ATP inactive | FLuc SDR ATP inactive | FLuc inh-2 18µM
OC1CC(c2cc(N3CCc4c(Cl)cccc4C3)ncn2)C1 (stereo not given)	HEK293 tox inconclusive, FLuc inh-1 1.3µM, hNpr1 antagonist 2.5µM, 3T3 cytotox inconclusive | FLuc SDR -ATP inactive | FLuc SDR ATP inconclusive | FLuc inh-2 inconclusive
COc1cccc(CCC(=O)N2CCC(c3n[nH]c(=O)n3-c3ccccc3)CC2)c1	none
CCc1ccc(Nc2nc(-c3ccccc3F)no2)cc1	HEK293 tox inconclusive, FLuc inh-1 2.51µM, hNpr1 antagonist 12.6µM, 3T3 cytotox inconclusive | FLuc SDR -ATP inactive | FLuc SDR ATP inactive | FLuc inh-2 6.24µM
